The campaign covered roughly 2,300 compounds. About 1,500 (65%) were called active. No rule for the calls is given here. So high a share suggests a set chosen from earlier hits. Not all results are given here.
Experiment: PubChem AID 2252;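 also: 100% = mean of untreated cell control wells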
Conditions: THP-1 viability, CellTiter-Glo luminescence, 72 h; min viability: minimum viability across concentrations, stronger effect = lower value, concentration not given here; series mostly up to 50 µM

Row | SMILES | outcome | min viability [%]
1 | O=C(c1cccs1)N1CCN(S(=O)(=O)c2ccccc2)CC1 | inactive | –
2 | COc1ccc(Cl)cc1NC(=O)c1cc(-c2ccccc2)on1 | inactive | –
3 | C#CCOCCOCCOCCNc1nc(N2CCN(C(=O)[C@H](CCCCN)n3cc([C@@H](N)CC(C)C)nn3)CC2)nc(N2CCN(C(=O)[C@H](Cc3cc4ccccc4[nH]3)n3cc([C@@H](N)Cc4ccc(O)cc4)nn3)CC2)n1 | inactive | –
4 | CO[C@@]1(NC(=O)C2SC(=C(C(N)=O)C(=O)O)S2)C(=O)N2C(C(=O)O)=C(CSc3nnnn3C)CS[C@@H]21 (stereo partly specified) | inactive | –
5 | CC1=NOC(=O)/C1=C/c1ccc(O)cc1 | inactive | –
6 | Fc1ccccc1CCNCc1ccccc1 | inactive | –
7 | CCn1cc(C(=O)O)c(=O)c2cc(F)c(N3CCN(C(=O)Nc4ccccc4)CC3)cc21 | inactive | –
8 | COc1ccc(Cl)cc1S(=O)(=O)N1CCN(C(=O)c2ccco2)CC1 | inactive | –
9 | C#CCOCCOCCOCCNc1nc(N2CCN(C(=O)[C@H](Cc3ccc(O)cc3)n3cc([C@@H](N)CC(C)C)nn3)CC2)nc(N2CCN(C(=O)[C@H](Cc3ccc(O)cc3)n3cc([C@@H](N)CC(C)C)nn3)CC2)n1 | inactive | –
10 | O=C(O)c1ccc(CSc2nnnn2C2CCCCC2)cc1 | inactive | –
11 | COC(=O)c1ccc(NC(=O)c2ccccc2N(C)S(=O)(=O)c2ccccc2)cc1 | inactive | –
12 | CCOC(=O)c1sc(N)c(C(=O)OC)c1C | inactive | –
13 | COc1cc(OC)nc(NC(=O)C(C)C)n1 | inactive | –
14 | C[C@]1(OC(=O)/C=C/c2ccccc2)C[C@@H](O)[C@]2(O)C=CO[C@@H](O[C@@H]3O[C@H](CO)[C@@H](O)[C@H](O)[C@H]3O)[C@@H]21 | inactive | –
15 | O=[N+]([O-])c1ccc(CN2CCSCC2)cc1 | inactive | –
16 | NC(=O)c1cc(S(=O)(=O)Nc2cccc(F)c2)co1 | inactive | –
17 | O=C(N/N=C/c1ccc(F)c(F)c1)c1cc2c(s1)-c1ccccc1CC2 | inactive | –
18 | O=C(COc1ccc(Cl)cc1)N1CCN(C2CCCC2)CC1 | inactive | 92.7
19 | O=C(/C=C/c1ccccc1)OCc1cnc(Cl)s1 | inactive | –
20 | CCOC(=O)c1cccc(NC(=O)C2CCC(CNc3c(N4CCOCC4)c(=O)c3=O)CC2)c1 (stereo unspecified) | inactive | –
21 | Cc1cc(C(=O)Nc2cccnc2)on1 | inactive | –
22 | O=c1c2ccccc2[nH]c2ccccc12 | inactive | –
23 | CCN1CCN(C(=O)c2cc3ccc(OC)cc3[nH]2)CC1 | inactive | –

Row | SMILES | outcome | min viability [%]
24 | CC(C)(C)NC(=O)/C=C/c1ccc(C(F)(F)F)cc1 | inactive | –
25 | COc1cccc(CNc2nn[nH]n2)c1OC | inactive | –
26 | Nc1ccc(S(=O)(=O)Nc2ccc(Cl)nn2)cc1 | inactive | –
27 | O=C(NC1(C(F)(F)F)C(=O)Nc2c1c(=O)[nH]c(=O)n2-c1ccccc1)c1ccncc1 (stereo unspecified) | inactive | –
28 | CC(C)C(NS(=O)(=O)c1cccc2nsnc12)C(=O)N1CCn2c1nc1ccccc12 (stereo unspecified) | inactive | –
29 | O=S(=O)(Nc1cccc(-c2cn3c(n2)SCC3)c1)c1ccc(F)cc1F | inactive | –
30 | CCOc1ccc(N2CC(C(=O)OCC(=O)NCc3ccccc3)CC2=O)cc1 (stereo unspecified) | inactive | –
31 | O=C(NC(=S)Nc1c(F)cc(F)cc1Br)c1ccc2c(c1)OCCO2 | inactive | –
32 | CCOC(=O)/C=C1/N(C)c2ccccc2C1(C)C | inactive | –
33 | CCCCOc1ccc(CN2CCC(O)CC2)cc1 | inactive | –
34 | CCO[C@H]1OC(C(=O)O)=C[C@@H](c2ccccc2)[C@@H]1CCCO | inactive | –
35 | CCc1nc(SCC(=O)NCCc2ccccc2)c2c(=O)n(C)c(=O)n(C)c2n1 | inactive | –
36 | C/C(=C\C(=O)OCCCCCCCCC(=O)O)C[C@@H]1OC[C@H](C[C@@H]2O[C@H]2[C@@H](C)[C@H](C)O)[C@@H](O)[C@H]1O | inactive | –
37 | Cc1cc(C)n2nc(S(=O)(=O)Nc3c(Cl)cccc3Cl)nc2n1 | inactive | –
38 | COc1cccc(OC)c1C(=O)Nc1ccc(N2CCN(S(C)(=O)=O)CC2)cc1 | inactive | –
39 | O=C(c1ccccc1F)N1C(=O)c2cccc3cccc1c23 | inactive | –
40 | CCc1cccc2c(C=C(C#N)C#N)cn(CC(=O)N3CCCCCC3)c12 | inactive | –
41 | COc1ccc(-c2cc(C(=O)Nc3ccc(S(=O)(=O)Nc4onc(C)c4C)cc3)c3ccccc3n2)cc1OC | inactive | –
42 | O=C1C(O)=C(O)C(=O)c2ccccc21 | inactive | –
43 | Cc1cccc2cc(C(c3nnnn3Cc3ccccc3)N3CCN(C)CC3)c(=O)[nH]c12 (stereo unspecified) | inactive | –
44 | O=C(C[n+]1cc(-c2ccc(Cl)cc2)n2c1CCC2)Nc1nc(-c2ccccc2)cs1 | inactive | –
45 | C#CCOCCOCCOCCNc1nc(N2CCN(C(=O)[C@H](CCCCN)n3cc([C@@H](N)CO)nn3)CC2)nc(N2CCN(C(=O)[C@H](Cc3cc4ccccc4[nH]3)n3cc([C@@H](N)Cc4ccc(O)cc4)nn3)CC2)n1 | inactive | –
46 | COc1ccc(-n2nnc3c(SCC(=O)N4CCCc5ccccc54)ncnc32)cc1 | inactive | –

Row | SMILES | outcome | min viability [%]
47 | CC(C)(C)SCCNC(=O)c1ccccc1 | inactive | –
48 | Cc1cc(C)c2c(=O)[nH]c(SCC(=O)N3CCCCC3)nc2n1 | inactive | –
49 | CN(CC(=O)NCc1ccncc1)S(=O)(=O)c1ccccc1 | inactive | –
50 | O=C(Nc1ccc2c(c1)OCCO2)C(=S)NCc1ccccc1 | inactive | –
51 | CCN(CC)CCn1nc(C)nc1-c1ccccc1O | inactive | –
52 | CCN(CC(=O)Nc1ccc(C(=O)OC)cc1)C1CCCCC1 | inactive | –
53 | CC(=O)NS(=O)(=O)c1ccc(Nc2ccc([N+](=O)[O-])c3nonc23)cc1 | inactive | –
54 | O=C(NC(CO)Cc1ccc([N+](=O)[O-])cc1)C(Cl)Cl (stereo unspecified) | inactive | –
55 | C#CCOCCOCCOCCNc1nc(N2CCN(C(=O)[C@H](Cc3cc4ccccc4[nH]3)n3cc([C@@H](N)CC(C)C)nn3)CC2)nc(N2CCN(C(=O)[C@H](Cc3cc4ccccc4[nH]3)n3cc([C@@H](N)CC(C)C)nn3)CC2)n1 | inactive | –
56 | COCCN1C(=O)C(=O)/C(=C(/O)c2cccc(OC)c2)C1c1ccncc1 (stereo unspecified) | inactive | –
57 | Cc1cccc(NC(=O)CSc2nc3c([nH]c4ccccc43)c(=O)n2C)c1 | inactive | –
58 | O=C(COc1ccc(Cl)cc1)Nc1cccc(-c2ccc3nncn3n2)c1 | inactive | –
59 | CO[C@H]1/C=C/O[C@@]2(C)Oc3c(C)c(O)c4c(O)c(c(C=NN5CCN(C)CC5)c(O)c4c3C2=O)NC(=O)/C(C)=C\C=C\[C@H](C)[C@H](O)[C@@H](C)[C@@H](O)[C@@H](C)[C@H](OC(C)=O)[C@@H]1C | inactive | –
60 | CCOC(=O)c1ccc(NC(=O)c2cc3c(s2)CCC3)cc1 | inactive | –
61 | CCC1(CC)C(=O)NC(=O)NC1=Nc1cccc(OC)c1 | inactive | –
62 | CCOc1ccc2nnnn2n1 | inactive | –
63 | CCCCC(=O)Nc1ccc(F)c(Cl)c1 | inactive | –
64 | Clc1ccc(Cn2cc(Br)cn2)cc1Cl | inactive | –
65 | CCOC(=O)CSc1nc(-c2ccccc2)nc2ccccc12 | inactive | –
66 | COc1ccccc1NC(=O)Cn1c(=O)n(CCc2c[nH]c3ccccc23)c(=O)c2cccnc21 | inactive | –
67 | c1ccc(N2CCN(c3nc4ccccc4[nH]3)CC2)nc1 | inactive | –
68 | C=CCOc1ccc(-c2n[nH]c(=S)o2)cc1 | inactive | –
69 | C=CC1=C(C(=O)O)N2C(=O)[C@@H](NC(=O)/C(=N\O)c3csc(N)n3)[C@H]2SC1 (stereo in doubt) | inactive | –

Row | SMILES | outcome | min viability [%]
70 | COc1ccc(/C=N/NC(=O)c2cccnc2)cc1 | inactive | –
71 | Cc1ccc2cc(-c3noc(C4CCCO4)n3)c(=O)[nH]c2c1 (stereo unspecified) | inactive | –
72 | CCOc1ccc(NC(N)=O)cc1 | inactive | –
73 | Clc1ccc(OCc2nn3c(C4CCCCC4)nnc3s2)c(Cl)c1 | inactive | –
74 | COc1ccccc1CNC(=O)COC(=O)CCC(=O)c1cccs1 | inactive | –
75 | O=c1c2ccccc2ncn1Cc1ccc(Cl)cc1 | inactive | –
76 | COc1nc(N(C#N)CC(N)=O)nc(N2CCCC2)n1 | inactive | –
77 | Cc1ccc(-c2c(C)n([O-])c3c([n+]2=O)CCCC3)o1 | inactive | –
78 | O=S(=O)(c1ccccc1)c1nc(-c2cccs2)oc1NCC1CCCO1 (stereo unspecified) | inactive | –
79 | C#CCOCCOCCOCCNc1nc(N2CCN(C(=O)C(Cc3cc4ccccc4[nH]3)n3cc(C(N)C(C)CC)nn3)CC2)nc(N2CCN(C(=O)C(Cc3cc4ccccc4[nH]3)n3cc(C(N)C(C)CC)nn3)CC2)n1 (stereo unspecified) | inactive | –
80 | CC[C@H]1OC(=O)[C@H](C)[C@@H](O[C@H]2C[C@@](C)(OC)[C@@H](O)[C@H](C)O2)[C@H](C)[C@@H](O[C@@H]2O[C@H](C)C[C@H](N(C)C)[C@H]2O)[C@](C)(OC)C[C@@H](C)C(=O)[C@H](C)[C@@H](O)[C@]1(C)O | inactive | –
81 | CCOC(=O)Cc1[nH]nc2c1C(c1ccoc1)C(C#N)=C(N)O2 (stereo unspecified) | inactive | –
82 | O/N=C/c1ccc(OCc2ccccc2)c(Cl)c1 | inactive | –
83 | C#CCOCCOCCOCCNc1nc(N2CCN(C(=O)[C@H](Cc3ccc(O)cc3)n3cc([C@@H](N)CC(C)C)nn3)CC2)nc(N2CCN(C(=O)[C@H](Cc3cc4ccccc4[nH]3)n3cc([C@@H](N)CC(C)C)nn3)CC2)n1 | inactive | –
84 | Cc1ncc([N+](=O)[O-])n1CC(=O)NC1CCCC1 | inactive | –
85 | Cc1ccc(N(C(=O)c2sc(C)nc2C)C(C(=O)NCc2ccco2)c2ccccc2)cc1 (stereo unspecified) | inactive | –
86 | CCOC(=O)c1ccc(CNCc2ccc(Br)cc2)cc1 | inactive | –
87 | Cc1cc(C)cc(NC(=O)C(Sc2nnc(C)c(=O)[nH]2)c2ccccc2)c1 (stereo unspecified) | inactive | –
88 | Nc1ccc(S(=O)(=O)Nc2nccs2)cc1 | inactive | –
89 | CC(C)c1cc(C(=O)Nc2ccc3c(c2)OCO3)no1 | inactive | –
90 | CC1Cc2ccccc2N1C(=O)CN1C(=O)C(=O)N(Cc2ccccc2)C1=O (stereo unspecified) | inactive | –

— PubChem BioAssay AID2252 (Southern Research Specialized Biocontainment Screening …, 2010)
